Bioassay records as filed in PubChem.
aDG glyco act: activators of alpha-DG glycosylation, primary screen, uHTS, Pro5-aDG cells, AlphaScreen; hit rate 0.22% among 360,000; activation, % at 10 µM; alpha-DG glycosylation AlphaScreen (IIH6); 0% Pro5, 100% B10-LARGE cell signal;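 active means activation of at least 8% versus controls, or a plate z-score of at least 8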;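 further: Pro5 are CHO cells carrying HIG-tagged alpha-DG that lacks glycosylation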
EBV LMP1 NFkB: EBV LMP1-driven NF-kappaB luciferase reporter inhibitors, primary screen, cell-based, luminescence, single point. hit rate 0.69% among 350,000. inhibition, % at 12.5 µM. LMP1-induced NF-kappaB luciferase reporter cells; in the data active means inhibition above about 41%;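 further: 0% = neutral control wells and 100% = reference inhibitor control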
LGR2 antag: inhibitors of bursicon-induced LGR2 CRE-luciferase signal, primary screen, cell-based, HEK293, CRE-luciferase reporter, bursicon stimulation. Drosophila bursicon receptor LGR2 (rickets). bursicon-stimulated, 4 h. inhibition, % at 9.99 µM. hit rate 0.35% among 380,000;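 active means drop in luminescence signal, shown as inhibition above about 50% in the replicate tests, limit read from the data, passing the limit was not always enough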;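 further: agonist challenge used bursicon conditioned medium at about half maximal strength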
TWEAK-Fn14 inh: inhibitors of TWEAK-Fn14 signaling, primary screen, luciferase reporter cells, uHTS. AID 1159606, 2016. hit rate 2% among 360,000. TWEAK-stimulated Fn14 reporter cells, luciferase luminescence, 8 h. inhibition, % at 10 µM; in the data active means inhibition above about 50%
HSP90 inh: HSP90 inhibitors, primary screen, cell lysate, luminescence | AID 1789, 2009 | hit rate 0.91% among 290,000 | inhibition, % at 5.6 µM | Rabbit reticulocyte lysate, luciferase refolding luminescence, 3 h;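 active means inhibition above the screen-wide mean plus 3 SD, computed separately per campaign, cut at about 16% in these data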;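 further: 0% = DMSO wells and 100% = 60 µM geldanamycin wells; inhibitors lower the luminescence because luciferase stays unfolded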
TROY signal inh: inhibitors of TROY-driven NF-kB signaling, primary screen, Q293 LMP1-TROYcd cells, NF-kB luciferase, uHTS; Q293 LMP1-TROYcd NF-kB luciferase reporter, 4 h; inhibition, % at 10 µM; hit rate 0.98% among 360,000;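 active means compounds whose plate-normalised and pattern-corrected inhibition of the luciferase reporter signal at the single screening dose is 50% or more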
An asterisk follows results filed as active. Shown are actives, neighbours in structure and some others; about 2.6% of the full set was active somewhere.

COC(=O)C1CCN(C(=O)c2ccc3nccnc3c2)CC1 was read as aDG glyco act 0, EBV LMP1 NFkB 0, LGR2 antag 7, TWEAK-Fn14 inh 0, HSP90 inh -4 and TROY signal inh 5.
Screening CCCCN(CC)C(=S)Nc1ccc2nc(N3CCN(C)CC3)cc(C)c2c1 returned aDG glyco act 0, EBV LMP1 NFkB 10, LGR2 antag -9, TWEAK-Fn14 inh 55*, HSP90 inh 28* and TROY signal inh 68*.
`O=C(CCl)N(c1ccccc1)C1CCCCC1` gave aDG glyco act -1, EBV LMP1 NFkB -18, LGR2 antag 94*, TWEAK-Fn14 inh 33, HSP90 inh -6 and TROY signal inh 6.
For O=C(NCC1CC1)[C@@H]1N[C@@H]2c3ccc(-c4ccccc4F)c(=O)n3C[C@@H]2[C@H]1CO the results were LGR2 antag -6.
For CN(C)c1cccc(C(=O)OCc2cc(=O)oc3cc(O)ccc23)c1 the results were aDG glyco act 0, EBV LMP1 NFkB 2, TWEAK-Fn14 inh -5, HSP90 inh 6 and TROY signal inh -56.
Screening Cc1noc(C)c1S(=O)(=O)Nc1ccc2c(c1)C(=O)N([C@H](C)CO)C[C@H](C)[C@H](CN(C)S(=O)(=O)c1cn(C)cn1)O2 returned LGR2 antag 5.
Screening COc1ccc(N(CC(=O)Nc2ccccc2C(=O)N2CCCC2)S(=O)(=O)c2ccccc2)cc1 returned aDG glyco act 0, EBV LMP1 NFkB 63*, LGR2 antag -3, TWEAK-Fn14 inh 5, HSP90 inh 0 and TROY signal inh -12.
Screening O=C(Cc1ccccc1)Nc1scc(-c2ccccc2)c1C(=O)N1CCOCC1 returned aDG glyco act 0, EBV LMP1 NFkB -4, TWEAK-Fn14 inh -6, HSP90 inh -6 and TROY signal inh -13.
Screening Cc1ccccc1-c1cnc2c(c1)C(=O)N([C@@H](C)CO)C[C@@H](C)[C@H](CN(C)C(=O)CC1CC1)O2 returned LGR2 antag -14.
Screening CCc1ccc(C(=O)COC(=O)c2n[nH]c3ccccc23)cc1 returned aDG glyco act 0, EBV LMP1 NFkB 0, LGR2 antag -20, TWEAK-Fn14 inh 62*, HSP90 inh -1 and TROY signal inh 12.
For COCCNC(=O)C[C@@H]1C[C@H]2c3cc(NS(C)(=O)=O)ccc3O[C@H]2[C@H](CO)O1 the results were LGR2 antag -6.
For CC(c1ccccc1)C1C(C#N)=C(N)SC(N)=C1C#N (stereo not drawn) the results were aDG glyco act 0, EBV LMP1 NFkB -2, TWEAK-Fn14 inh 0, HSP90 inh 0 and TROY signal inh -9.
For CO[C@H]1CN(C)C(=O)c2cc(NC(=O)C3CC3)ccc2OC[C@H](C)N(C(=O)c2ccccc2F)C[C@@H]1C the results were LGR2 antag -1.
Cc1cc(N2CCN(C)CC2)nc2ccc(NC(=S)N3CCCCC3)cc12 was read as aDG glyco act 0, EBV LMP1 NFkB -3, LGR2 antag -35, TWEAK-Fn14 inh -8, HSP90 inh 3 and TROY signal inh 54*.
Screening C(=C\c1ccc(C2[C@@H]3CN(Cc4cccnc4)C[C@H]2N3)cc1)/c1ccccc1 (stereo partly drawn) returned LGR2 antag -19.
`COc1ccc(C(=O)Sc2ccc(Cl)cc2)cc1OC` gave aDG glyco act 0, EBV LMP1 NFkB -6, TWEAK-Fn14 inh 57*, HSP90 inh 0 and TROY signal inh 5.
COc1cc(N)c(Cl)cc1C(=O)NC1CCN(Cc2ccccc2)CC1 was read as aDG glyco act 0, EBV LMP1 NFkB 92*, LGR2 antag -11, TWEAK-Fn14 inh -15 and TROY signal inh -1.
`CCc1ccc2[nH]c(=O)c(C(c3nnnn3CCOC)N3CCN(c4ccccc4F)CC3)cc2c1` (stereo not drawn) gave aDG glyco act 0, EBV LMP1 NFkB -8, TWEAK-Fn14 inh 50, HSP90 inh 2 and TROY signal inh 53*.
`O=C(NC[C@H]1N[C@H](CO)[C@@H]1c1ccc(C2=CCCC2)cc1)C1CC1` gave LGR2 antag -15.
Screening COC(=O)c1ccc(COc2ccc(/C=N/Nc3cccc(C(=O)O)c3)cc2)cc1 returned aDG glyco act 0, EBV LMP1 NFkB -7, LGR2 antag -43, TWEAK-Fn14 inh 22, HSP90 inh 23* and TROY signal inh -17.
O=C(c1noc2c1CCCC2)N1CCCCC1 was read as aDG glyco act 0, EBV LMP1 NFkB 68*, LGR2 antag -6, TWEAK-Fn14 inh -15, HSP90 inh 4 and TROY signal inh -3.
Screening COc1cccc2c(C)cc(N3CCCCCC3)nc12 returned aDG glyco act 0, EBV LMP1 NFkB 32, LGR2 antag 5, TWEAK-Fn14 inh -6, HSP90 inh 3 and TROY signal inh 2.
Screening CCCCCCCc1ccc(-c2ccc(O)cc2)nc1 returned aDG glyco act 0, EBV LMP1 NFkB -38, LGR2 antag -34, TWEAK-Fn14 inh -24, HSP90 inh -4 and TROY signal inh -63.
Screening CCc1n[n+](CC(=O)c2ccccc2)c(N)s1 returned aDG glyco act 0, EBV LMP1 NFkB 52*, LGR2 antag 81*, TWEAK-Fn14 inh 82*, HSP90 inh 52* and TROY signal inh 58*.
Screening Cc1nc2cc(NC(=O)N3c4ccccc4CC3C)ccc2o1 (stereo not drawn) returned aDG glyco act 0, EBV LMP1 NFkB 14, LGR2 antag 0, TWEAK-Fn14 inh 13, HSP90 inh -2 and TROY signal inh -3.
For C/C(Cl)=C\Cn1c(NCCc2ccccc2)nc2c1c(=O)n(C)c(=O)n2C the results were aDG glyco act 3, EBV LMP1 NFkB 31, LGR2 antag 17, TWEAK-Fn14 inh 54*, HSP90 inh 1 and TROY signal inh 50*.
Screening COc1cc([N+](=O)[O-])ccc1NC(=S)NNC(=O)c1ccc2c(c1)OCO2 returned aDG glyco act 0, EBV LMP1 NFkB 6, LGR2 antag 1, TWEAK-Fn14 inh -26, HSP90 inh 1 and TROY signal inh 23.
`CCCn1cc(SCC(=O)NCC2CCCO2)c2ccccc21` (stereo not drawn) gave aDG glyco act 0, EBV LMP1 NFkB -8, LGR2 antag -30, TWEAK-Fn14 inh 0, HSP90 inh 2 and TROY signal inh -40.
`O=C(Nc1ncccc1O)c1cc2ccccc2o1` gave aDG glyco act 0, EBV LMP1 NFkB 42*, LGR2 antag 33, TWEAK-Fn14 inh 40 and TROY signal inh 19.
For OC[C@@H]1CN(Cc2ccc(F)cc2)C[C@H](n2cnc3c(Nc4ccccc4)ncnc32)O1 the results were aDG glyco act 0, LGR2 antag -7, TWEAK-Fn14 inh 11 and TROY signal inh -2.
